p53 reactivator: qHTS assay for re-activators of p53 using a Luc reporter. Potency, µM (highest dose often 92.2 µM), for the others: at the top dose activity change, positive = activation, actives largely listed as activators. H1299 p53-A138V BP100-luciferase reporter, luminescence, 24 h. AID 504706, 2011. hit rate 0.063% among 320,000; also: potency is read from the fitted curve at half-maximal effect; % of control where 0% means no effect; nearly all actives have a fitted effect of over 45% in size
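H1299 (p53-null), stable ts p53-A138V + BP100-Luc; 1000 cells/well, Opti-MEM/10% FBS; cpd 4 pt, 1:5; 24 h, 37 deg C, 5% CO2; detection reagent 10 min RT; luminescence.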
CtBP-E1A blk: qHTS Assay for Inhibitors of the CtBP/E1A Interaction. hit rate 0.49% among 340,000. activity change, % (concentration not given with the values). AlphaScreen GST-E1A/His-CtBP binding, 1536-well; hits give low values; in the data active = activity change below about -65%; inconclusive = mostly about -30% to -63%; also: % is scaled to controls: 0 for no effect and ±100 for the full control effect
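Steps: dispense buffer (Tris pH 8.0, NaCl 300 mM, TCEP 1 mM, BSA, Tween 20); add 5X protein mix (GST-E1A, His-CtBP, 125 nM each); pin 23 nL compound; 2 h at 37 °C, dark; add 5X beads (50 ug/mL); 1 h; read.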
Six1-Eya2 blk: qHTS Assay for Inhibitors of the Six1/Eya2 Interaction | hit rate 0.56% among 360,000 | AlphaScreen GST-Six1/His-Eya2 binding, biochemical; hits give low values | Homeobox protein SIX1 (Homo sapiens) + Protein phosphatase EYA2 (Homo sapiens), … | activity change, % (concentration not given with the values); in the data active = activity change below about -65%; inconclusive = mostly about -30% to -63%; also: % is scaled to controls: 0 for no effect and ±100 for the full control effect
Target sequence (O00167 whole entry, looked up): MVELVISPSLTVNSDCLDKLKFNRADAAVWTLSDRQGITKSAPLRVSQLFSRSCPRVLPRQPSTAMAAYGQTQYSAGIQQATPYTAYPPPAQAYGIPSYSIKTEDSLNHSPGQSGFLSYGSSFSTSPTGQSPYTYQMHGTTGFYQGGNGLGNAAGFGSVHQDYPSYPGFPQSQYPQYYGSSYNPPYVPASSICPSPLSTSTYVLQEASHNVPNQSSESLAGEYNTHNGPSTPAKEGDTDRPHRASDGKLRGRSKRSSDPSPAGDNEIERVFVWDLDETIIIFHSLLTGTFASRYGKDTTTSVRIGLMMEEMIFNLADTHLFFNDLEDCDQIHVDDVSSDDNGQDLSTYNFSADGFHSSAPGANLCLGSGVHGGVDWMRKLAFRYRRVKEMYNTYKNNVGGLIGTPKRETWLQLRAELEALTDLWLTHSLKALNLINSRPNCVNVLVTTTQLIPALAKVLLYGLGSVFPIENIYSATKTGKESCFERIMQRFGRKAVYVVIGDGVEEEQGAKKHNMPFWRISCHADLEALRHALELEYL
Target sequence (Q15475 whole entry, looked up): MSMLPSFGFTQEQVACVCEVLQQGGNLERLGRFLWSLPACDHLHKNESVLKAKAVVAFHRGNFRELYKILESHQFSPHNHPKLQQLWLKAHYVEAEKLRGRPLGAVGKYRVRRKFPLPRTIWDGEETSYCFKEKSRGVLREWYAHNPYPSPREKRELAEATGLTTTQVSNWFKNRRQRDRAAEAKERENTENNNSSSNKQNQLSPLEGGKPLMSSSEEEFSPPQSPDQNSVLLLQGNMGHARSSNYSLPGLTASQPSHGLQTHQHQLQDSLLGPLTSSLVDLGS
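Homogeneous AlphaScreen proximity assay pairing GST-Six1 with His-tagged Eya2 (added as 5X mix: 250 nM and 500 nM) in 50 mM Tris pH 8.0, 300 mM NaCl, 1 mM TCEP. Glutathione donor and nickel acceptor beads; 1 h, 37 °C, dark.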
VP16 counter: VP16 counterscreen qHTS for inhibitors of ROR gamma transcriptional activity. Drosophila S2 Gal4-VP16 UAS-luciferase, luminescence, 20 h. Potency, µM (doses to about 53.6 µM), without a hit: at the highest dose activity, negative = inhibition, actives largely listed as inhibitors. hit rate 3.5% among 310,000;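 also: Gal4-VP16 expression switched on by copper sulfate through the metallothionein promoter; potency is read from the fitted curve at half-maximal effect; % is scaled to controls: 0 for no effect and ±100 for the full control effect; nearly all actives have a fitted effect of over 50% in size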
RORg inh: qHTS for inhibitors of ROR gamma transcriptional activity. Nuclear receptor ROR-gamma (Mus musculus), P51450. Drosophila S2 Gal4-RORgamma UAS-luciferase reporter, 20 h. Potency, µM (titrated, usually from 53.6 µM), without a hit: at the highest dose activity change, negative = inhibition, usual class: inhibitors. hit rate 5.4% among 310,000. AID 2551, 2010; also: potency is read from the fitted curve at half-maximal effect; % is scaled to controls: 0 for no effect and ±100 for the full control effect; nearly all actives have a fitted effect of over 60% in size
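Stable Schneider cell line, Gal4 DNA-binding domain fused to ROR gamma, UAS-luciferase. Cmpd 1 hr RT → CuSO4 700 uM final → 20 hr RT → luciferase reagent 10 min → luminescence.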
The depositor's hits bear a star; [ ] = remark or other dose. An excerpt weighted towards active compounds, which were near 5.4% of everything screened. Unless noted, calls follow the shape of the dose curve; as a rule, active = well fitted curve in the direction sought with a large enough effect; inconclusive = small, poorly fitted or top-dose-only effect, or another doubt; inactive = no such curve, though single readings can be large; an effect the other way counts as inactive or inconclusive.

For CCOC(=O)CSc1nc2ccccc2c(=O)n1Cc1ccco1 the results were p53 reactivator -2%, CtBP-E1A blk 15, Six1-Eya2 blk -4, VP16 counter 0% and RORg inh 5%.
`COc1ccc(CC(=O)NNC2=Nc3cccc4cccc2c34)cc1` gave p53 reactivator 3%, CtBP-E1A blk 1, Six1-Eya2 blk -1, VP16 counter -19% and RORg inh 8.9µM*.
Screening CCc1ccccc1NC(=S)NN returned p53 reactivator 5%, VP16 counter inconclusive and RORg inh 11µM*.
CCNC(=S)N/N=C/c1ccc(F)cc1 was read as p53 reactivator -2%, VP16 counter 7.9µM* and RORg inh 2.2µM*.
For COC(=O)/C=C/S(=O)(=O)c1ccc(NC(C)=O)cc1 the results were p53 reactivator -18%, CtBP-E1A blk -6, Six1-Eya2 blk 1, VP16 counter 5µM* and RORg inh 5µM*.
CCOc1ccc(S(=O)(=O)N2CCN(C(=O)c3cc(C4CC4)nn3-c3ccccc3)CC2)cc1 was read as p53 reactivator 5%, CtBP-E1A blk 1 and Six1-Eya2 blk -13.
`O=C(CSc1nc2nn(-c3ccccc3)c(=O)c-2c2n1CCCCC2)c1ccc(O)c(O)c1` gave p53 reactivator 28µM*, CtBP-E1A blk -5 and Six1-Eya2 blk -25.
`Cc1[nH]nc(-c2ccc(O)cc2O)c1Oc1ccccc1` gave p53 reactivator -11%, CtBP-E1A blk -7, Six1-Eya2 blk -16, VP16 counter inconclusive and RORg inh inconclusive.
`CCOc1ncccc1C(=O)NCCc1ccc(Cl)cc1` gave p53 reactivator -1%, CtBP-E1A blk 16, Six1-Eya2 blk 10, VP16 counter 2% and RORg inh 3%.
Fc1ccccc1NC(=S)NCc1ccc(Cl)cc1 was read as p53 reactivator -4%, CtBP-E1A blk -2, Six1-Eya2 blk 6, VP16 counter inconclusive and RORg inh 11µM*.
Screening COC(C(=O)C(O)C(C)O)C1Cc2cc3cc(OC4CC(OC5CC(O)C(O)C(C)O5)C(O)C(C)O4)c(C)c(O)c3c(O)c2C(=O)C1OC1CC(OC2CC(OC3CC(O)C(OC)C(C)O3)C(O)C(C)O2)C(O)C(C)O1 (stereo unspecified) returned CtBP-E1A blk 6 and Six1-Eya2 blk -18.
Cn1cc([C@@H]2C[C@H]3CN(Cc4cccc(Cl)c4)C(=O)[C@]34CCCN24)c(-c2ccccc2)n1 was read as p53 reactivator 1%, CtBP-E1A blk -14, Six1-Eya2 blk -1, VP16 counter 4µM* and RORg inh inconclusive.
Screening O=C(NC(=S)Nc1ccccc1O)c1cncc(Br)c1 returned CtBP-E1A blk -9 and Six1-Eya2 blk -20.
Screening O=C(NCC1OCCc2ccccc21)c1ccc(NC(=O)c2ccc(Cl)cc2)cc1 (stereo unspecified) returned p53 reactivator -43%, CtBP-E1A blk -6, Six1-Eya2 blk 15, VP16 counter inconclusive and RORg inh inconclusive.
`COc1cc(/C=C/C(=O)OCC(=O)N2CCN(S(=O)(=O)c3ccc(C)cc3C)CC2)ccc1OC(F)F` gave CtBP-E1A blk -86* and Six1-Eya2 blk -22.
For OC(CSc1c(Cl)cccc1Cl)CN1CCN(c2ccc(F)cc2)CC1 (stereo unspecified) the results were p53 reactivator -11%, CtBP-E1A blk 1, Six1-Eya2 blk -4, VP16 counter -4% and RORg inh 23%.
`O=c1cc(C(Cl)(Cl)Cl)oc2c1ccc1ccccc12` gave p53 reactivator 23%, CtBP-E1A blk -10, Six1-Eya2 blk 4, VP16 counter 5.6µM* and RORg inh 1.4µM*.
Screening COCCN(CCOC)c1nc(C)nc2c1nc(-c1ccccc1)n2CCCN1CCCCC1C (stereo unspecified) returned VP16 counter -3% and RORg inh -6%.
CSc1nc2ccc(NC(=O)CSc3nnc(N)s3)cc2s1 was read as p53 reactivator 14%, CtBP-E1A blk -3, Six1-Eya2 blk -9, VP16 counter 6% and RORg inh inconclusive.

Source: PubChem (National Center for Advancing Translational Sciences (NCATS))
